According to PubChem BioAssay (NCI):
About 83,000 compounds went through this panel and 20% of them were active in at least one assay; those are over-represented in the sample as a whole.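 Percent growth is the endpoint: 0 to 100 indicates growth inhibition (40 means 60% inhibition), 0 means no net growth, and negative values indicate cell death.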 The source made the active and inactive calls.

What follows are compounds tested on HCT-116 colon (assay: NCI-60 one-dose screen, 48 h (100 = growth as untreated, 0 = no growth, -100 = all killed)). Settings: 10 µM.
Description: Growth inhibition of the HCT-116 human tumor cell line is measured as a screen for anti-cancer activity. Cells are grown in 96 well plates and exposed to the test compound for 48 hours. Compounds are tested at a single concentration, which is 10^-5 M for most compounds. The reported endpoint is percent growth (GI% or GIPRCNT), where numbers from 0 - 100% represent growth inhibition, and numbers from -100% - 0 represent cell death. For example, a value of 40 represents 60% growth inhibition. A value of 0 means no net growth occurred over the course of the experiment. A value of -40 indicates 40% of cells at the beginning of the experiment died by the end of the experiment. A value of -100 means all cells are dead at the end of the experiment.
NCI-60 Human Tumor Cell Lines Screen was performed using the standard one-dose NCI protocol, which is described in more detail at https://dtp.cancer.gov/discovery_development/nci-60/default.htm.
Compounds with GIPRCNT values below 10 were considered active. Activity score was based on GIPRCNT using the following formula: […]
Score is 0 for GIPRCNT values of 100 or above, 50 for GIPRCNT values of 0, and 100 for GIPRCNT values of -100.

SMILES | growth
COc1cc(/C(=C2/O[C@@H]([C@H]3COC(C)(C)O3)[C@H]3OC(C)(C)O[C@@H]23)c2ccc3ccccc3c2)cc(OC)c1OC | -56.4% (active)
COc1ccc2c(c1)N(CCO)C1=C(C(=O)OC1)C2c1ccc(OC)c(OC)c1 (stereo not given) | 26.7% (inactive)
COc1cc(/C=N/NC(=O)c2ccccc2Nc2cccc(C(F)(F)F)c2)cc(OC)c1OC | 158% (inactive)
Clc1ccccc1N=Cc1ccc2c(c1)OCO2 | 103% (inactive)
O=C(O)CCCCSc1ncnc2nc[nH]c12 | 103% (inactive)
Cc1ccc(NC(=O)Nc2cccnc2)cc1NC(=O)Nc1cccnc1 | 90.2% (inactive)
CCOC(=O)C1(CC(C)C)CCOC1=O (stereo not given) | 107% (inactive)
CCN1Cc2c(/C=C/c3ccccc3)nc3ccc(OC)cc3c2N(c2cccc(Cl)c2)C1 | 45.8% (inactive)
O=C(Nc1cccc(-n2cc(-c3ccncc3)c(-c3ccc(O)c(Cl)c3)n2)c1)Nc1ccc(Cl)c(Cl)c1 | 1.72% (active)
CN(Cc1ccccc1)Cc1ccc([N+](=O)[O-])cc1I | 84% (inactive)
COc1cccc(-c2cc(-c3cccc(NS(C)(=O)=O)c3)nc(N)c2C#N)c1O | 24.7% (inactive)
CC(=O)N1N=C(c2ccc(Cl)cc2)CC1c1sc(Cl)nc1Cl (stereo not given) | 75.9% (inactive)
O=S(=O)(Nc1ccccn1)c1ccc(N=Nc2ccc(O)c3ncccc23)cc1 | 10.6% (inactive)
Oc1[nH]c2cc(Cl)ccc2c1/C=c1/ccc2c(c1)N=C(c1cc(F)cc(F)c1)N=2 | 18.8% (inactive)
N#Cc1c(C#N)c(SSc2c(C#N)c(C#N)c(N)n2-c2ccccc2)n(-c2ccccc2)c1N | 104% (inactive)
O=C(O)c1ccc(Cl)cc1Nc1ccc(F)cc1 | 72.8% (inactive)
Clc1ccc(-c2cn(-c3ccccc3)c(-c3ccccc3)n2)c(Cl)c1 | -100% (active)
c1ccc([C@H]2CN3CCSC3=N2)cc1 | 110% (inactive)
CCOC(=O)C(CSC(c1ccccc1)(c1ccccc1)c1ccccc1)NC(=O)C(CSC(c1ccccc1)(c1ccccc1)c1ccccc1)NC(c1ccccc1)(c1ccccc1)c1ccccc1 (stereo not given) | 108% (inactive)
Cc1cc2c(C)c3cc(C)c(N)cc3nc2cc1N | -9.81% (active)

SMILES | growth
COc1ccc(-n2c(SCc3cc(OC)c(OC)c(OC)c3)nc3ccc(C)cc3c2=O)cc1 | 35% (inactive)
CC(C)(C#N)Nc1ccccc1 | 101% (inactive)
Cc1ccc(S(=O)(=O)Oc2ccc3c4c(c(=O)oc3c2)CCCCC4)cc1 | 36.7% (inactive)
COc1cc(CNCCCCCCN2C(=O)c3cccc4cccc(c34)C2=O)ccc1O | 31.4% (inactive)
COc1ccc(/C=C2/CN(CCC#N)C/C(=C\c3ccc(OC)cc3)C2=O)cc1 | -68.2% (active)
Cc1ccc(NC(=O)Nc2c(Cl)cccc2Cl)cn1 | 104% (inactive)
CC1(C)N=C(N)N=C(N)N1c1ccc(CCc2ccccc2)c(Cl)c1 | 10.2% (inactive)
CCCCC(CCCCCC(CCCC)NCc1ccc2c(c1)OCO2)NCc1ccc2c(c1)OCO2 (stereo not given) | -100% (active)
Clc1ccc(Nc2ccnc(NCCCNc3ccnc4cc(Cl)ccc34)n2)cc1 | -78.3% (active)
CNc1ccc(CSc2ccc(C)cc2)cc1 | 93.6% (inactive)
O=C(Nc1nc(-c2ccccc2Cl)cs1)c1cc(-c2ccc(Cl)cc2)nc2ccc(Cl)cc12 | 6.81% (active)
COc1ccc(-c2nc(-c3nc4ccc(OC)cc4[nH]3)cc3c2[nH]c2ccccc23)cc1 | 21.3% (inactive)
CC(=O)N(C)c1ccc(Nc2ccc(Nc3ccc(N(C)C(C)=O)cc3)c3c2C(=O)c2ccccc2C3=O)cc1 | 73.5% (inactive)
COc1cc(-c2cc(C(=O)N3CCN(C(=O)c4ccccc4NCc4cccs4)CC3)nc3cc(-c4ccccc4)nn23)cc(OC)c1OC | 55.9% (inactive)
CCOC(=O)N1C/C(=C/c2ccc(F)cc2)C(=O)/C(=C/c2ccc(F)cc2)C1 | -83.9% (active)
c1ccc(CO[C@H]2CO[C@H]3[C@@H]2OC[C@H]3OCc2ccccc2)cc1 | 105% (inactive)
COc1ccc(OC)c(/C=C/c2nnc(Nc3ccc(Cl)cc3)o2)c1 | 21.9% (inactive)
O=C(Nc1ccc(CO)cc1)c1ccccc1Nc1ccnc(C(F)(F)F)c1 | 101% (inactive)
Nc1nc(N)c2c(ccc3nccc32)[nH]1 | 15.1% (inactive)
COc1cc2c(cc1OCCCCCCN1CCN(CC(=O)Nc3ccc(Cl)cc3C(=O)c3ccccc3Cl)CC1)N=CC1CCCN1C2=O (stereo not given) | -42.3% (active)
